# The list is not random: actives were taken first. Their share in the collection is about 19%.
# TDP1 cell CPT = qHTS for Inhibitors of human tyrosyl-DNA phosphodiesterase 1 (TDP1): qHTS in cells in presence of CPT; chicken DT40 Tdp1-/-;hTDP1 cells + 20 nM CPT, ATP luminescence, 48 h; Potency, µM (series often up to 46.2 µM), most hits filed as inhibitors; actives 12% (n = 420,000); note: nearly all actives have a fitted effect of over 55% in size
#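 Cell growth measured by CellTiter-Glo luminescence after a minimum 48 h, 37 C compound exposure with 20 nM CPT in Tdp1-knockout DT40 cells stably expressing hTDP1, seeded 400/well; qHTS titration format.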
# KB-V1 cytotox = qHTS assay for MDR1-selective chemotherapeutics: Primary screen using the drug-selected MDR subline cells KB-V1; AID 1347076, 2019; actives 3.4% (n = 400,000); Potency, µM (series often up to 46.1 µM), usual class: cytotoxic; KB-V1 MDR cells viability, CellTiter-Glo, 72 h; note: nearly all actives have a fitted effect of over 60% in size
#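 Compound-treated KB-V1 multidrug-resistant cells, 72 h, 37 degrees C; viability by CellTiter-Glo. Fitted qHTS curves give the values.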
# KB-3-1 cytotox = qHTS assay for MDR1-selective chemotherapeutics: Primary screen using the parental adenocarcinoma cell KB-3-1; Potency, µM (titrated, usually from 46.1 µM), usual class: cytotoxic; actives 1.4% (n = 400,000); KB-3-1 viability, CellTiter-Glo ATP luminescence, 72 h; note: nearly all actives have a fitted effect of over 60% in size
#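 KB-3-1 cells, DMEM (no phenol red) + 10% FBS; compound by pin transfer, 72 h, 37 °C. Readout: CellTiter-Glo luminescence after 10 min. Data normalized, curve-fitted.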
# HT1080-NT tox = qHTS for induction of synthetic lethality in tumor cells producing 2HG: qHTS for the HT-1080-NT fibrosarcoma cell line; actives 1.6% (n = 360,000); AID 686970, 2013; Potency, µM (titrated, usually from 46.1 µM), actives largely listed as cytotoxic; HT-1080-NT fibrosarcoma viability, CellTiter-Glo ATP luminescence, 48 h;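 note: NT is the 2HG producing partner of a matched IDH1 knockdown line; nearly all actives have a fitted effect of over 55% in size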
#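 Compounds were tested in concentration-response format on HT-1080-NT cells for 48 hours at 37 degrees C. Cell viability came from CellTiter-Glo luminescence; curves were classified by r2, response magnitude and activity.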
# DT40 TDP1 no CPT = qHTS for Inhibitors of human tyrosyl-DNA phosphodiesterase 1 (TDP1): qHTS in cells in absence of CPT. DT40 Tdp1-/- hTDP1 cells, no CPT, ATP luminescence, 48 h. Potency, µM (top dose mostly 46.2 µM), actives largely listed as inhibitors. actives 15% (n = 420,000); note: nearly all actives have a fitted effect of over 55% in size
#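 Chicken DT40 Tdp1-/- cells stably complemented with human TDP1 were seeded at 400 cells/well with DMSO in place of 20 nM camptothecin. After compound pinning, cells grew at least 48 hr at 37 °C; viability read by CellTiter-Glo luminescence.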
# HT1080 IDH1KD tx = qHTS for induction of synthetic lethality in tumor cells producing 2HG: qHTS for the HT-1080-IDH1KD cell line; Potency, µM (doses to about 46.1 µM), usual class: cytotoxic; HT-1080 IDH1 knockdown viability, ATP luminescence, 48 h; AID 686971, 2013; actives 2% (n = 360,000)
#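 In this qHTS, HT-1080 cells depleted of IDH1 are exposed for 48 h at 37 °C to compound titrations. Toxicity is scored from CellTiter-Glo luminescence, with DMSO as full viability and medium alone as none.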
# Hits are given with their value; . = inactive; ? = inconclusive; / = no result shown; ! = a repeat was not active; [ ] = another dose, or the depositor's remark. Calls come from the whole dose curve; as a rule, active = well fitted curve in the direction sought with a large enough effect; inconclusive = small, poorly fitted or top-dose-only effect, or another doubt; inactive = no such curve, though single readings can be large; an effect the other way counts as inactive or inconclusive.
SMILES,TDP1 cell CPT,KB-V1 cytotox,KB-3-1 cytotox,HT1080-NT tox,DT40 TDP1 no CPT,HT1080 IDH1KD tx
CCN1CCCC1CN(Cc1cc2ccc(C)c(C)c2[nH]c1=O)C(=O)Nc1ccccc1OC (centres undefined),18µM,.,.,.,?,.
Cn1c(C(=O)NCc2ccccc2Cl)cc2sc(Cl)cc21,.,/,/,/,?,/
CC(C)(C)OC(=O)N1CCC(c2c(C(=O)N3CCN(c4ccccn4)CC3)cnn2-c2ccc(F)cc2F)CC1,?,.,.,/,?,/
CC(/C=C\c1ccccc1)=C/C(=O)O,.,.,.,.,.,.
CC1CCN(S(=O)(=O)c2ccc(C(=O)Nc3nnc(-c4ccco4)o3)cc2)CC1,15µM,?,?,.,18µM,.
CCCn1c(-c2cccnc2Cl)nc2cc(Cl)c(Cl)cc21,14.6µM,16.4µM,.,.,?,?
COc1ccc(-c2nc(C(=O)Nc3ccc(C(C)=O)cc3)nn2-c2cccc(Cl)c2)cc1,?,.,.,/,?,/
CCOc1ccc(CNC(=O)c2cccn2-c2nnc(N3CCCCC3)s2)cc1OC,26µM,.,.,/,16µM,/
C=CCc1c(C)nc(-c2ccccc2)nc1Nc1ccc(O)cc1,?,13µM,20.6µM,?,14.6µM,?
O=C1c2ccccc2C(=O)C1c1ccc2ccccc2n1,6.31µM,2.59µM!,.,?,25.9µM,?
CN(C)c1ccnc(Nc2ccc(O)cc2)c1C#N,.,.,?,.,.,.
CCN(CC)S(=O)(=O)c1ccc2nc(NC(=O)c3ccccc3OC)sc2c1,?,?,.,/,5.2µM,/
O=C(CN(Cc1ccccc1)S(=O)(=O)c1ccc2c(c1)OCCO2)N/N=C/c1cccc(Br)c1,?,18.4µM,.,.,?,.
CCSc1nnc(-c2cnn(-c3ccccc3)c2-n2cccc2)n1C,?,.,.,.,.,.
CCC(CC)C(=O)Nc1cccc(S(=O)(=O)c2cccc(NC(=O)C(CC)CC)c2)c1,.,.,.,.,.,.
C#Cc1ccc([C@H]2C=C(C(=O)NC3CC3)O[C@@H](OCC)[C@@H]2CCCO)cc1,?,.,.,.,23µM,.
COc1ccccc1-c1cc2nc(C)c(CCC(=O)NCc3cccc(Cl)c3)c(C)n2n1,?,.,.,/,18µM,/
CC(C)[C@H](NS(=O)(=O)c1ccccc1)C(=O)OCC(=O)NC(=O)NC1CCCCC1,?,?,.,.,?,.
Cc1ccc(C)c(NC2=C(Cl)C(=O)OC2OC(=O)c2ccco2)c1 (centres undefined),23µM,.,.,?,23µM,?
CN(CC(=O)Nc1ccccc1Cl)C(=O)COC(=O)Cc1c(F)cccc1Cl,.,.,.,.,.,.
OCCN1CCN(C2Cc3cc(Cl)ccc3Sc3ccc(Cl)cc32)CC1 (centres undefined) (tested in a mixture with another compound),23.1µM,?,?,?,?,?
Cc1ccc(C23CC4CC(CC(C(=O)NC(C)C(=O)O)(C4)C2)C3)cc1 (centres undefined),.,.,.,.,.,.
O=C(NCC1CCCO1)c1cc(-c2ccncc2)nc2ccccc12 (centres undefined),.,.,.,.,?,.
Cc1ccc(NC(=O)COc2ccc(Br)cn2)cc1,.,.,.,.,.,.
O=C(NCC(c1ccco1)N1CCc2ccccc21)c1ccc([N+](=O)[O-])cc1 (centres undefined),.,?,.,.,.,.
CCc1ccc(S(=O)(=O)c2nnn3c2nc(NCc2ccccc2)c2cc(Cl)ccc23)cc1,?,.,.,/,?,/
CC(=O)c1ccc(N(CC(=O)NC2CCCC2)C(=O)CNC(=O)c2cccs2)cc1,.,.,?,?,.,.
